Myeloid diff 2 – compounds promoting myeloid differentiation; hit rate 1% among 360,000; calls only at 10 µM; ER-HoxA9 myeloid progenitors, lysozyme-GFP differentiation, flow cytometry; AID 624256;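 active means normalized GFP-positive differentiation at or above the plate's own cutoff, the solvent-only control mean plus 3 SD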;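 further: cells exposed to compound for four days before flow analysis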
Rpn11 inh – blocks the human proteasome subunit Rpn11; O00487; human 26S proteasome, Ub4-pepOG fluorescence polarization; 20S core pre-blocked with epoxomicin; inhibition, % at 20 µM; hit rate 0.59% among 360,000; AID 588493;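 active means inhibition at 20 µM, scaled to each plate's controls, above about 33%, limit read from the data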
Target sequence (O00487 whole entry, looked up): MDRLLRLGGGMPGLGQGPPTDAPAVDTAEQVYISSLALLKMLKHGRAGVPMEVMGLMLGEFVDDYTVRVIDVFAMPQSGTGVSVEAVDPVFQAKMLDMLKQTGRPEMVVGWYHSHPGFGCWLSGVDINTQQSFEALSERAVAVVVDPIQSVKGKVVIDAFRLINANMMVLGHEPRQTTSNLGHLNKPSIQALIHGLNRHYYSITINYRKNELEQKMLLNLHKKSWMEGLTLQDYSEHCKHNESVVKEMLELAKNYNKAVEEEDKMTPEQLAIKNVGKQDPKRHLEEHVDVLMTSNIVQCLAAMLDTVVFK
TPT1 inh – C. albicans TPT1 enzyme inhibition | recombinant caTPT1, FP RNA substrate dephosphorylation | inhibition, % at 5 µM | hit rate 0.81% among 300,000 | AID 1962;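 active means inhibition above the mean of all tested compounds plus 3 SD, set per screening campaign, cut at about 24% in these data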;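 further: plate controls were DMSO alone for no effect and ferristatin control at 100 nM for full effect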
HNF4A DNA FP – change in binding of human HNF4 alpha to DNA. activity change, % at 10 µM. HNF4a-FITC DNA binding, fluorescence polarization, 1 h. hit rate 0.3% among 360,000. P41235; in the data active means activity change above about 30%, passing the limit was not always enough
Myeloid diff CP1 – promotes myeloid progenitor differentiation; shares compounds with Myeloid diff 2; ER-HoxA9 myeloid progenitors, GFP/Mac1 double-positive flow; calls only; hit rate 2% among 2,300; AID 651706;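 active means share of green or green-and-red cells above 9 and 9% in run 1 or 4 and 3% in run 2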
GFP autofluor – flagged as fluorescent in myeloid differentiation counter-screen; shares compounds with Myeloid diff 2; ER-HoxA9 myeloid progenitors, no estrogen, GFP autofluorescence flow cytometry; vehicle wells 0%, positive control 100%; fluorescence response, % (concentration not given with the values); hit rate 7.4% among 2,300; AID 651707;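 active means over 5% cells positive for green fluorescent reporter, or over 2% positive for both it and APC stain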;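 further: range taken on the double positive population between DMSO and positive control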
Starred values were filed as active, the others as inactive. Rows were chosen to be rich in hits. Some 2.1% of all compounds tested hit in one or more screens of this group.

For CCC(c1nnc(SCc2nc3ccccc3s2)n1Cc1ccccc1)N(C)C (stereo not given) the results were Myeloid diff 2 inactive, Rpn11 inh 9.6, TPT1 inh 8.1 and HNF4A DNA FP 2.4.
Screening COc1ccc(C(=O)N2CCC2(C)C(=O)NC(C)C)cc1 (stereo not given) returned Myeloid diff 2 inactive, Rpn11 inh 2.9 and HNF4A DNA FP -0.5.
Screening CCOc1ccc(/C=C2\CCC(C3CCCC3)C2=O)cc1OC (stereo not given) returned Myeloid diff 2 inactive, Rpn11 inh 0.9, TPT1 inh 1.9 and HNF4A DNA FP 3.4.
N#C/C(=N\Nc1ccc(S(=O)(=O)N2CCc3ccccc32)cc1)C(N)=S was read as Myeloid diff 2 active, Rpn11 inh 7.9, TPT1 inh 12.5, HNF4A DNA FP 4.9, Myeloid diff CP1 inactive and GFP autofluor 0.0.
For CSCCC(NC(=O)c1ccco1)C(=O)NCC1CCCCC1 (stereo not given) the results were Myeloid diff 2 inactive, Rpn11 inh -3.4 and HNF4A DNA FP 0.9.
Screening CCCCn1nnc(NC(=O)c2sc3cc(Cl)ccc3c2Cl)n1 returned Myeloid diff 2 inactive, Rpn11 inh 12.4, TPT1 inh 1.9 and HNF4A DNA FP -0.7.
`N=c1c(C(=O)NC2CCCCC2)cc2c(=O)n3ccccc3nc2n1Cc1ccccc1` gave Myeloid diff 2 inactive, Rpn11 inh -6.0, TPT1 inh -2.8 and HNF4A DNA FP -4.7.
O=C(Nc1ccc(N2CCN(C(=O)c3ccccc3)CC2)cc1)c1cccnc1 was read as Myeloid diff 2 inactive, Rpn11 inh -3.8, TPT1 inh 0.4 and HNF4A DNA FP -0.7.
Screening O=C(O)CN1C(=O)/C(=C\c2cccc(OC(=O)c3ccco3)c2)SC1=S returned Myeloid diff 2 inactive, Rpn11 inh -9.6, TPT1 inh -1.7 and HNF4A DNA FP 11.8.
Screening COc1cc(NC(=O)c2cccc3c(-c4cnn(C)c4)coc23)cc(OC)c1OC returned Myeloid diff 2 active, Rpn11 inh -19.9, HNF4A DNA FP 6.8, Myeloid diff CP1 inactive and GFP autofluor 25.5*.
Screening CC(SCCc1ccccn1)C(=O)O (stereo not given) returned Myeloid diff 2 inactive, Rpn11 inh 0.9, TPT1 inh -0.2, HNF4A DNA FP -1.3, Myeloid diff CP1 inactive and GFP autofluor 0.3.
Screening Cc1ncsc1CCC(=O)N1CCCC(Nc2ccc(C(C)C)cc2)C1 (stereo not given) returned Myeloid diff 2 inactive, Rpn11 inh -1.6, TPT1 inh 1.4 and HNF4A DNA FP -4.4.
Screening CCCCCSc1nncc(=O)[nH]1 returned Myeloid diff 2 active, Rpn11 inh 1.4, TPT1 inh -0.6, HNF4A DNA FP 2.8, Myeloid diff CP1 inactive and GFP autofluor 0.7.
`CCC(/C=C1\Oc2ccc(OC)cc2N1C)=C\c1sc2ccccc2[n+]1CCCS(=O)(=O)[O-]` gave Myeloid diff 2 inactive, HNF4A DNA FP 169.7, Myeloid diff CP1 inactive and GFP autofluor 84.8*.
For COCC(C)n1c(C)cc(C(=O)COC(=O)c2c(C)nn(-c3ccccc3)c2C)c1C (stereo not given) the results were Myeloid diff 2 inactive, Rpn11 inh 1.2, TPT1 inh 0.1 and HNF4A DNA FP 0.9.
`Cc1ccccc1NC(=O)N1CCN(C/C=C/c2ccccc2)CC1` gave Myeloid diff 2 inactive, Rpn11 inh 0.8, TPT1 inh 4.2 and HNF4A DNA FP 2.1.
Screening CCCCn1c2c(c(=N)c3c1CCC3)CCC2 returned Myeloid diff 2 inactive, Rpn11 inh -0.5, TPT1 inh -1.5, HNF4A DNA FP -2.0, Myeloid diff CP1 inactive and GFP autofluor 0.0.
Screening Cc1ccc(S(=O)(=O)Nn2cnnc2)cc1 returned Myeloid diff 2 inactive, Rpn11 inh 1.0, TPT1 inh -3.2 and HNF4A DNA FP -1.9.
COc1cc2c(cc1OC)/C(=C/C#N)NC(C)(C)C2 was read as Myeloid diff 2 inactive, Rpn11 inh 2.8, TPT1 inh 10.0 and HNF4A DNA FP 2.8.
For N#CCCn1cnc2c(=S)nc[nH]c21 the results were Myeloid diff 2 active, Rpn11 inh -5.5, TPT1 inh -5.3, HNF4A DNA FP 3.5, Myeloid diff CP1 inactive and GFP autofluor 1.2.
`C=CCNc1ncnc2c1ncn2[C@H]1CN(CCN2CCOCC2)C[C@@H](CO)O1` gave Myeloid diff 2 inactive, Rpn11 inh -2.2 and HNF4A DNA FP -0.5.
For O=C(O)c1cccc2c1C(=O)c1ccc(N3CCCC3)cc1S2(=O)=O the results were Myeloid diff 2 inactive, Rpn11 inh 39.2 and HNF4A DNA FP 31.7.
For CCCC[n+]1ccn(C2=C([O-])c3ccccc3C(=O)/C2=N\S(=O)(=O)c2ccc(Br)cc2)c1 the results were Myeloid diff 2 inactive, Rpn11 inh 1.2, TPT1 inh -0.1, HNF4A DNA FP 0.0, Myeloid diff CP1 inactive and GFP autofluor 0.5.
Screening CCCCN1CC(COCc2ccccc2)Oc2cccc(N3CCCC3)c2S1(=O)=O (stereo not given) returned Myeloid diff 2 inactive, Rpn11 inh 1.4, HNF4A DNA FP -0.4, Myeloid diff CP1 inactive and GFP autofluor 0.0.
COc1ccc(COc2ccc3c(C)cc(=O)oc3c2)cc1 was read as Myeloid diff 2 inactive, Rpn11 inh -2.6, TPT1 inh -2.6 and HNF4A DNA FP 1.2.
CCOC(=O)/C=C1\SCC(=O)N1CC(=O)NC1CCCCC1 was read as Myeloid diff 2 active, Rpn11 inh 0.4, TPT1 inh -3.2, HNF4A DNA FP -0.9, Myeloid diff CP1 inactive and GFP autofluor 0.3.
Screening Cn1c2ccccc2c(=O)c2ccc(NCc3ccc4c(c3)OCO4)cc21 returned Myeloid diff 2 active, Rpn11 inh -33.4, HNF4A DNA FP -23.1, Myeloid diff CP1 inactive and GFP autofluor 2.5.
For COc1ccccc1C(=O)NNC1=C(C(=O)C(F)(F)F)CCC1 the results were Myeloid diff 2 active, Rpn11 inh 1.0, TPT1 inh -1.6, HNF4A DNA FP -0.1, Myeloid diff CP1 inactive and GFP autofluor 1.6.
`OCCN(Cc1ccccc1)Cc1ccc(F)c(F)c1` gave Myeloid diff 2 inactive, Rpn11 inh 0.2, TPT1 inh -3.6, HNF4A DNA FP 0.5, Myeloid diff CP1 inactive and GFP autofluor 0.0.
`Cc1ccc(CSCC(=O)N2CCN(c3ccc(F)cc3)CC2)cc1` gave Myeloid diff 2 inactive, Rpn11 inh -1.8, TPT1 inh 3.0, HNF4A DNA FP -2.1, Myeloid diff CP1 inactive and GFP autofluor 0.6.
`Cc1ccc(OCCn2cnc3cc([N+](=O)[O-])ccc3c2=O)cc1` gave Myeloid diff 2 inactive, Rpn11 inh 6.1, TPT1 inh 8.5 and HNF4A DNA FP 2.7.
